Shown are actives, neighbours in structure and some others; about 1.2% of the full set was active somewhere.
Neddylation inh = inhibitors of human cullin neddylation; TR-FRET cullin neddylation, biochemical; inhibition, % at 25 µM; hit rate 0.58% among 360,000; in the data active = inhibition above about 36%
TLR9-MyD88 block = blocks human TLR9 binding to MyD88 | Q9NR96+Q99836 | CHO BLA complementation TLR9-MyD88, CCF4 FRET ratio | inhibition, % at 4.98 µM | hit rate 0.21% among 340,000;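 active = inhibition above the mean over all tested compounds plus 3 SD, cut at about 21% in these data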;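 also: 0% = DMSO only wells and 100% = clavulanate BLA inhibitor control wells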
NOD2 RIPK2 PPI = blocks binding of human NOD2 to RIPK2; CHO BLA complementation NOD2-RIPK2, CCF4 ratio; inhibition, % at 4.98 µM; hit rate 0.38% among 360,000; AID 624267; in the data active = inhibition above about 21%;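 also: 0% = vehicle only and 100% = reference blocker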
TLR4-MyD88 BLA = blocks binding of human TLR4 to MyD88; O00206+Q99836; HeLa CL3-4 TLR4/MyD88 BLA complementation, FRET ratio; inhibition, % at 8.4 µM; hit rate 0.18% among 200,000; AID 861; in the data active = inhibition above about 25%;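 also: 0% = vehicle and 100% = reference inhibitor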
NPR1 activator = GC-A (human) enzyme activation. activation, % at 10 µM. hit rate 0.14% among 370,000. HEK293 GC-A cells, cGMP TR-FRET, EC30 ANP; 0% at EC30 ANP, 100% saturating ANP; in the data active = activation above about 40%
NPR2 activator = GC-B (human) receptor activation; P20594; HEK293-GC-B cells, CNP EC30, cGMP TR-FRET; 0% at EC30 CNP, 100% saturating CNP; activation, % at 10 µM; hit rate 0.11% among 370,000; AID 1920062;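 active = activation at 10 µM reaching about 35% in either raw or pattern-adjusted values, limit read from the data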
TLR9-MyD88 cf = confirmation of human TLR9-MyD88 binding inhibitors; CHO TLR9/MyD88 BLA complementation, CCF4 FRET ratio; shares compounds with TLR9-MyD88 block; hit rate 51% among 680; AID 540250; inhibition, % at 4.98 µM;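 active = mean inhibition across three repeats above about 21% taken from the earlier screen, limit read from the data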;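 also: blue over green emission ratio reports constitutive TLR9 MyD88 association via BLA complementation; 0% = DMSO vehicle wells and 100% = clavulanate BLA inhibitor wells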
BLA counter-1 = non-selective beta-lactamase inhibitors in TLR9-MyD88 counter-screen; inhibition, % at 4.98 µM; hit rate 7% among 680; shares compounds with TLR9-MyD88 block; CHO-BLA cells, CCF4 FRET ratio, BLA reporter;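 active = mean inhibition above a 50% cutoff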;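 also: counterscreen of TLR9-MyD88 hits on CMV-driven BLA in CHO-K1 cells; 0% = DMSO alone and 100% = clavulanate blocking BLA; higher means less blue over green ratio so more BLA blockade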
TLR9 CHO tox = CHO cell toxicity counter-screen for TLR9-MyD88 inhibitors | inhibition, % at 4.98 µM | AID 588336 | TLR9-MyD88 CHO cells cytotoxicity, luminescence | shares compounds with TLR9-MyD88 block | hit rate 39% among 680; in the data active = inhibition above about 11%
NOD2 RIPK2 conf = NOD2-RIPK2 interaction inhibition confirmed. shares compounds with NOD2 RIPK2 PPI. CHO cells, NOD2-RIPK2 BLA complementation, CCF4 FRET. inhibition, % at 4.98 µM. hit rate 70% among 1,200. AID 624370;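 active = mean inhibition across replicates above a set limit taken from the earlier primary screen, cut at about 21% in these data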;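 also: 0% = DMSO-only wells and the high end = clavulanate BLA-blocked wells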
BLA counter-2 = counter-screen for NOD2-RIPK2 interaction inhibitors: BLA reporter | shares compounds with NOD2 RIPK2 PPI | CHO BLA reporter, CCF4 FRET ratio, counterscreen | inhibition, % at 4.98 µM | hit rate 57% among 1,200 | AID 624371;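 active = mean inhibition above the low-control mean inhibition plus three low-control SD, cut at about 11% in these data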;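 also: 0% = DMSO only wells and 100% = clavulanate high control wells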
* = called active by the depositor; i = inactive; . = no result given.

SMILES | Neddylation inh | TLR9-MyD88 block | NOD2 RIPK2 PPI | TLR4-MyD88 BLA | NPR1 activator | NPR2 activator | TLR9-MyD88 cf | BLA counter-1 | TLR9 CHO tox | NOD2 RIPK2 conf | BLA counter-2
Cn1c(SCC(=O)Nc2ccc(S(=O)(=O)Nc3nccs3)cc2)nc2sc3c(c2c1=O)CCCC3 | . | . | . | . | -1.3 | -1.5 | . | . | . | . | .
CCCC1CCC2(CC1)CCC2OC(=S)Nc1ccc(N(C)C)cc1 (configuration not stated) | . | . | . | . | -3.0 | -2.6 | . | . | . | . | .
C=CCNc1cccc2c1S(=O)(=O)N[C@@H](C)CO2 | . | . | . | . | 2.9 | -0.7 | . | . | . | . | .
Cc1ccc(N2C(=O)Cc3ccccc3C2=O)cc1 | 33.8 | 22.2* | -4.3 | . | 2.7 | -8.8 | 41.6* | 40.5 | -0.2 | . | .
COc1cc(/C=C/C(=O)O)ccc1OS(=O)(=O)c1c(C)cc(C)cc1C | -1.3 | -4.0 | -1.7 | . | 1.8 | 0.1 | . | . | . | . | .
CC(C)(C)OC(=O)N[C@@H](Cc1ccccc1)c1nnc(S(=O)(=O)Cc2cccc(F)c2)o1 | . | . | . | 11.3 | . | . | . | . | . | . | .
CC(=O)Nc1ccc(NC(=O)c2nc(S(=O)(=O)Cc3cccc(C)c3)ncc2Cl)cc1 | 2.9 | 26.7* | 82.0* | . | 14.2 | 11.0 | 43.5* | 33.9 | 96.7* | 81.0* | 44.1*
Cc1cccc(N2C(=O)c3cccc4c(N5CCCCC5)c([N+](=O)[O-])cc(c34)C2=O)c1C | -9.6 | 2.5 | -3.8 | 5.6 | -5.6 | -5.2 | . | . | . | . | .
O=C1C=CC(=O)N1c1ccccc1N1C(=O)C=CC1=O | 5.6 | 46.4* | -4.0 | . | 33.3 | 25.5 | 66.2* | 38.3 | 99.0* | . | .
CCn1c(Cl)c(C=O)s/c1=N\S(=O)(=O)c1ccccc1 | -10.2 | 48.3* | 93.5* | . | 7.1 | 20.7 | 52.5* | 29.2 | 96.2* | 97.9* | 38.3*
CCCNC(=O)c1nnsc1S(=O)c1ccc(Cl)cc1 (configuration not stated) | 0.9 | 48.2* | 80.3* | 9.3 | 15.6 | 0.8 | 48.7* | 4.0 | 100.4* | 85.1* | 24.8*
O=C(COc1cccc2ccccc12)N1CCN(c2ccccn2)CC1 | 9.7 | -1.1 | -9.5 | 0.9 | -3.9 | 0.7 | . | . | . | . | .
CCCC1CCC2(CC1)CCC2OC(=S)Nc1ccccc1Cl (configuration not stated) | . | . | . | . | -1.4 | -0.3 | . | . | . | . | .
COc1ccc(-c2cc(C(=O)NNC(=O)c3csc(N4CCOCC4)n3)c3ccccc3n2)cc1OC | 25.1 | -0.5 | -8.9 | . | 1.8 | 0.3 | . | . | . | . | .
O=[N+]([O-])c1ccc2c([N+](=O)[O-])ccc3c2c1CC3 | -40.5 | -2.2 | 3.6 | . | -10.0 | -2.7 | . | . | . | . | .
CCS(=O)(=O)c1ncc(Cl)c(C(=O)Nc2ccc(S(=O)(=O)N3CCC(C)CC3)cc2)n1 | -5.0 | 57.9* | 96.5* | . | 40.9* | 30.8 | 48.7* | 42.6 | 98.9* | 96.0* | 48.4*
CC(O)CN(CC(C)O)c1ccc2c(c1)Cc1cc([N+](=O)[O-])ccc1-2 (configuration not stated) | -58.3 | 52.9* | 60.3* | . | 45.2* | 27.4 | 43.9* | 45.2 | 4.8 | 21.9* | 70.2*
Cn1ccsc1=NC(=O)c1ccc(S(=O)(=O)C(F)F)cc1 | 1.2 | -5.9 | 0.2 | . | 1.1 | -3.5 | . | . | . | . | .
COC(=O)[C@@]12CCCCC3=C1N(CCC3)C(=O)[C@H]2CC(=O)NCCCN1CCCC1=O | . | . | . | . | -3.9 | -2.4 | . | . | . | . | .
Cc1ccc(C)c(-n2sc3ccc(F)cc3c2=O)c1 | -29.3 | 31.2* | 26.0* | . | 9.7 | 12.7 | 7.3 | 1.8 | 42.6* | 33.0* | 15.3*
COc1ccc(NC(=O)c2ccc3c(c2)NC(=O)CS3)cc1 | 6.0 | -14.1 | -1.4 | . | -0.5 | -6.8 | . | . | . | . | .
